Screening results from PubChem.
GC-A act: GC-A (human) enzyme activation; HEK293 GC-A cells, cGMP TR-FRET, EC30 ANP; 0% at EC30 ANP, 100% saturating ANP; activation, % at 10 µM; 370,000 compounds, 0.14% hits; AID 1671463; P16066; in the data active means activation above about 40%
DYRK1A inh: Dyrk1A (rat) kinase inhibition; Q63470; ADP-Glo luminescence, NFATc1 peptide; inhibition, % at 12.5 µM; 310,000 compounds, 0.43% hits; in the data active means inhibition above about 50%;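 further: plate controls were vehicle with enzyme for no effect and no enzyme for full effect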
aDG glyco act: increases alpha dystroglycan glycosylation | Pro5-aDG cells, alpha-DG glycosylation AlphaScreen (IIH6); 0% Pro5, 100% B10-LARGE cell signal | activation, % at 10 µM | 360,000 compounds, 0.22% hits | AID 624168;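 active means activation of at least 8% versus controls, or a plate z-score of at least 8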;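 further: Pro5 are CHO cells carrying HIG-tagged alpha-DG that lacks glycosylation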
GC-B act: GC-B (human) receptor activation; P20594; 370,000 compounds, 0.11% hits; AID 1920062; activation, % at 10 µM; HEK293-GC-B cells, CNP EC30, cGMP TR-FRET; 0% at EC30 CNP, 100% saturating CNP;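 active means activation at 10 µM reaching about 35% in either raw or pattern-adjusted values, limit read from the data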
Target sequence (P20594 whole entry, looked up): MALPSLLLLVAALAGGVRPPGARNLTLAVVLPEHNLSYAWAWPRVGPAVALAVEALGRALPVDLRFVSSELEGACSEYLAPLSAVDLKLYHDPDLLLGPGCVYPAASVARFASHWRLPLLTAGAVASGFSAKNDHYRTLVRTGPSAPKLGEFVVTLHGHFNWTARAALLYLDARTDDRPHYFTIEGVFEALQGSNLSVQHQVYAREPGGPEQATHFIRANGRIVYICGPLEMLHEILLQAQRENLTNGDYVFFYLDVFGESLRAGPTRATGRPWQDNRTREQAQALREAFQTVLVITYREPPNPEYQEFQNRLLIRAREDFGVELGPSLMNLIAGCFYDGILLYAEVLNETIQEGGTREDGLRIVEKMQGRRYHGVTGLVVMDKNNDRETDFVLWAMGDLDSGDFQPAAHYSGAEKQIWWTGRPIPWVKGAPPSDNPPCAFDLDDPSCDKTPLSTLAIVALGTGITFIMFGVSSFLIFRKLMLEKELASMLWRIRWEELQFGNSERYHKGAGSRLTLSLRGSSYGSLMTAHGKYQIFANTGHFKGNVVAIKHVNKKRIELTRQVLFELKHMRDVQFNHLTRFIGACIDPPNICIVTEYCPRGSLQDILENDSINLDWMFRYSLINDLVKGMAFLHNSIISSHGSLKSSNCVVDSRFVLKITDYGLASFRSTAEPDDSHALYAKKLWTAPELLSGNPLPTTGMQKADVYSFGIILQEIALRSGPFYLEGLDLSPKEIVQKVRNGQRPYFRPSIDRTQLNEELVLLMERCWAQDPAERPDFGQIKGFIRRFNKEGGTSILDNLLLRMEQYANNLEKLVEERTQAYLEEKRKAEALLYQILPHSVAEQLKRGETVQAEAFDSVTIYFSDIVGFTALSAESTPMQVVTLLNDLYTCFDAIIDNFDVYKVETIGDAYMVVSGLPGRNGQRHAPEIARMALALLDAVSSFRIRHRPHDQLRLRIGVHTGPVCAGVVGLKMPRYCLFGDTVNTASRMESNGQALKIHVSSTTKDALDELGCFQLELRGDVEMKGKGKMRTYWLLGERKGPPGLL
HSF1 activator: increases HSF-1 driven luciferase reporter signal. NIH3T3-HGL HSF-1 luciferase reporter, MG132, 8 h; 100% = twice DMSO control signal. activation, % at 9 µM. 300,000 compounds, 1.7% hits;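 active means mean replicate activation of at least 50% with a set share of replicates each reaching 50%; inconclusive means only one of those two conditions met; inactive means mean below 50% and too few replicates reaching it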;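 further: 0% = median of the neutral control wells and 100% = twice that signal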
HSF1 inh: HSF1 inhibition. NIH3T3-HGL HSE-luciferase, MG132-induced, luminescence 8 h; active compounds read low. activity change, negative = inhibition, % at 7.5 µM (by protocol). 300,000 compounds, 0.77% hits;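 active means more than half of replicate wells show activity change below -50%, luminescence cut by over half; inconclusive means some wells, but at most half, below -50%; inactive means no replicate well below -50%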;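 further: luciferase reports HSF-1 transcriptional activity via heat shock element; 0% = median of DMSO wells and -100% = zero luminescence signal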
ADP-Glo artifact: interferes with ADP-Glo luciferase readout without Dyrk1A | 1,300 tested, under 10 active | ADP-Glo luciferase artifact assay, no Dyrk1A, luminescence | AID 588348 | AC50, µM (top dose mostly 12 µM), for inactives: top-dose activity change, negative = inhibition | shares compounds with DYRK1A inh;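 active means fitted half-maximal dose AC50 no more than ten times the top valid tested dose, with luminescence dropping as dose rises; inconclusive means poor fit, or flat fit with 30 to 70% inhibition; inactive means the rest, signal increases included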
* = called active by the depositor; ? = inconclusive; nt = not tested or not shown. Rows were chosen to be rich in hits. Some 2.5% of all compounds tested hit in one or more screens of this group.

SMILES	GC-A act	DYRK1A inh	aDG glyco act	GC-B act	HSF1 activator	HSF1 inh	ADP-Glo artifact
COC(=O)C1C(c2ccc(OC)cc2)Nc2nnc(C(F)(F)F)n2C1(C)O (stereo unspecified)	3.4	-6.0	-0.1	-1.6	-9.9	-7.7	nt
C=CC(C)(C)c1c(O)c(CC=C(C)C)c(O)c2c(=O)c3ccc(O)c(O)c3oc12	nt	98.6*	0.0	nt	-7.6	-3.1	8.1%
NC(=O)C1=C(N)c2ccccc2C1c1ccccc1 (stereo unspecified)	-0.2	5.1	-0.3	0.7	nt	nt	nt
Oc1c(Cl)c(Cl)c2ncccc2c1Cl	0.6	55.1*	0.3	-3.2	nt	nt	9.2%
COc1ccc(C=CC(=O)c2ccc(OC)c(OC)c2)cc1O	-0.5	nt	0.4	-0.8	nt	nt	nt
O=C(NN1C(=O)/C(=C/c2ccc(O)c([N+](=O)[O-])c2)SC1=S)c1ccccc1Cl	-1.5	74.0*	-0.3	-3.1	1.6	-5.5	9.8%
COc1ccc(C(=O)NCC(=O)N/N=C(\C)Cc2ccccc2)cc1	1.8	-2.3	-0.3	1.9	3.6	-0.8	nt
CS(=O)(=O)c1ccc2c(c1)sc1nc(=O)c(/C=C3/C=CC(=O)C(O)=C3)c(N)n12	1.8	55.0*	-0.1	1.3	-22.2	-5.2	9.9%
CCOC(=O)C1=CNS(=O)(=O)NC1c1ccc(C#N)cc1 (stereo unspecified)	-0.6	nt	-0.1	1.0	nt	nt	nt
O=C(Nc1ccc(Cl)c(Cl)c1)OCc1cnc(Cl)s1	-4.0	58.9*	0.8	-4.0	-11.0	1.5	7.4%
CC(C)CN1C(=O)C[C@]2(C(=O)N(C)c3ccc(NS(=O)(=O)c4ccc(F)cc4)cc32)C1c1ccccc1 (stereo partly specified)	2.2	nt	nt	3.1	nt	nt	nt
CCn1c(SCC(=O)Nc2ccc(OC)cc2)nc2nc3c(cc2c1=O)CCCC3	1.9	-5.1	-0.1	-0.5	-7.2	1.9	nt
O=[N+]([O-])c1cc([N+](=O)[O-])c2oc(-c3ccccc3)c(Br)c2c1O	nt	76.0*	-0.3	nt	6.4	-4.2	9.4%
N=C(N)N=Nc1c(O)[nH]c2ccc(Br)cc12	6.2	62.6*	0.2	-2.4	12.0	-1.5	8.3%
CNC(=S)N/N=C/c1ccc(-c2cccc(C(=O)O)c2)o1	2.4	62.1*	-0.1	6.1	-66.1	-60.2*	9.2%
COc1cc(C(=O)OCC(=O)N2CCCCC2C)cc(NC(=O)c2cccs2)c1OC (stereo unspecified)	3.6	nt	-0.2	8.2	-0.2	-9.6	nt
COc1cc(-c2cn(S(=O)(=O)c3cccc4nsnc34)nc2N)cc(OC)c1OC	-11.3	82.5*	0.6	-9.9	59.3*	19.1	10.2%
CC(C)CC(=O)N1CCN(Cc2cccc([N+](=O)[O-])c2)CC1	-1.3	2.6	-0.1	0.9	-3.0	2.9	nt
O=C(O)c1ccn[nH]1	nt	nt	-0.2	nt	4.8	-1.6	nt
CCN(CC)CCNc1nc2c(c(=O)n(C)c(=O)n2C)n1C/C=C(/C)Cl	1.8	1.9	3.4	-2.9	0.6	1.7	nt
Cn1c(=O)c2c(nc(SCC(=O)NC34CC5CC(CC(C5)C3)C4)n2C)n(C)c1=O	-0.2	9.4	0.1	0.1	-19.5	-10.7	nt
CCCC[C@@H]1C[C@H]1[C@@H](NC(=O)c1cccs1)c1ccc(Cl)cc1	nt	nt	nt	nt	-5.0	7.2	nt
O=S(=O)(NCc1ccccc1Cl)c1ccc(-n2cnnn2)cc1	-5.4	3.1	0.0	5.2	-6.6	2.4	nt
CN(C)/C=N/c1nc(-c2ccc3c(c2)OCO3)cs1	0.9	76.8*	-0.5	-2.1	?	26.3	6.4%
NC[C@@]12CCCC1C1CCC2C1 (stereo partly specified)	nt	nt	nt	nt	-4.2	-14.4	nt
SMILES	GC-A act	DYRK1A inh	aDG glyco act	GC-B act	HSF1 activator	HSF1 inh	ADP-Glo artifact
COc1cccc(-c2sc3ccccc3c2-c2ccc(OCCN3CCCC3)cc2)c1	-1.4	50.7*	1.5	-7.0	nt	nt	9.0%
COc1cc(CCC(=O)OCC(=O)Nc2c(Cl)cccc2Cl)cc(OC)c1OC	-0.4	-2.0	-0.1	1.9	5.7	8.5	nt
O=C(CN(c1ccc(Br)cc1)S(=O)(=O)c1ccc(Cl)c([N+](=O)[O-])c1)NCCc1ccccc1	-55.4	-3.6	-0.1	-15.4	-15.2	-5.3	nt
COc1ccc(C(=O)Nc2ccccc2C(=O)N(Cc2ccco2)C(C(N)=O)C(C)C)cc1 (stereo unspecified)	-2.4	5.6	0.0	-3.3	9.2	0.6	nt
OC(CNCc1ccccc1)c1ccccc1 (stereo unspecified)	-14.9	12.0	-0.1	-12.2	6.0	4.3	nt
Oc1ccc(-c2csc(-c3cccnc3)n2)cc1O	-0.5	50.9*	0.4	-8.3	42.0	26.3	7.0%
COc1ccc2c(C#CCCO)c(-c3ccc(S(C)(=O)=O)cc3)sc2c1	19.3	56.4*	-0.4	-20.1	nt	nt	9.2%
CCOC(=O)C[C@H]1c2cc(C(F)(F)F)ccc2S(=O)(=O)N1C(C)C	-2.8	53.5*	0.0	-0.3	-3.0	-7.8	11.6%
C[C@@H]1O[C@@H](OC[C@H]2O[C@@H](Oc3cc(O)c4c(=O)cc(-c5ccc(O)c(O)c5)oc4c3)[C@H](O)[C@@H](O)[C@@H]2O)[C@H](O)[C@H](O)[C@H]1O	nt	58.6*	0.0	nt	nt	nt	13.4%
CC(C)(C)c1ccc2c(c1)N(CC(=O)O)C(=O)CO2	5.2	-4.6	0.0	3.1	-4.3	1.6	nt
O=C1c2ccccc2C(=O)c2[nH]cnc21	3.0	56.5*	0.9	2.8	33.0	13.4	7.3%
Oc1ccc(/C=N/NC(=S)NC2CC3CCC2C3)cc1 (stereo unspecified)	-2.5	nt	-0.2	-5.2	26.8	34.3	nt
Nc1ncnc(N)c1N=Nc1ccccc1	-7.2	54.4*	-0.1	-11.9	16.6	-0.4	8.6%
CCCCc1nc2cc(C(=O)N3CCCC(COC)C3)ccc2o1 (stereo unspecified)	1.2	5.5	1.1	-3.4	38.4	17.3	nt
COc1ccc2oc(=O)c(C(C)=O)cc2c1	3.9	34.8	0.0	3.4	2.6	-0.3	nt
CCOCCCNS(=O)(=O)c1ccc2c(c1)oc(=O)n2CC(=O)OCC	6.5	-17.6	0.0	2.5	2.0	-1.0	nt
CCC1C/C(=C\c2cc(OC)c(OC)cc2OC)C(=O)/C(=C/c2cc(OC)c(OC)cc2OC)C1 (stereo unspecified)	nt	1.7	-0.3	nt	-27.3	-27.7	nt
Cc1cc(C)c(S(=O)(=O)/N=C2\C=C(Nc3ccc(C(=O)O)cc3)C(=O)c3ccccc32)c(C)c1	-9.3	69.1*	0.8	-5.9	-87.9	-87.4*	6.7%
O=C(c1cc(Br)ccc1Cl)N1CCN(c2ccccn2)CC1	-2.1	0.6	0.0	3.2	4.5	-0.8	nt
Oc1ccc(-c2csc(-c3ccccc3)n2)cc1O	nt	55.4*	-0.1	nt	155.2*	105.1	7.5%
COC(=O)c1ccc(-n2ccnc2)cc1	-4.0	0.0	-0.2	1.2	-9.6	-7.0	nt
